This is a sample that favours compounds with a hit; in the whole collection about 1.6% have one here.
KCNQ2 inh: KCNQ2 (rat) channel inhibition; O88943; CHO-K1 KCNQ2, FluxOR thallium flux, 20 min; stronger effect = lower value; B-score at 10 µM; 1.1% of 310,000 active; AID 2156;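 active means fluorescence ratio B-score at most minus 3 library SDs, with starting brightness B-score within 2 library SDs, cut at about -5.5 in these data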
Target sequence (O88943 whole entry, looked up): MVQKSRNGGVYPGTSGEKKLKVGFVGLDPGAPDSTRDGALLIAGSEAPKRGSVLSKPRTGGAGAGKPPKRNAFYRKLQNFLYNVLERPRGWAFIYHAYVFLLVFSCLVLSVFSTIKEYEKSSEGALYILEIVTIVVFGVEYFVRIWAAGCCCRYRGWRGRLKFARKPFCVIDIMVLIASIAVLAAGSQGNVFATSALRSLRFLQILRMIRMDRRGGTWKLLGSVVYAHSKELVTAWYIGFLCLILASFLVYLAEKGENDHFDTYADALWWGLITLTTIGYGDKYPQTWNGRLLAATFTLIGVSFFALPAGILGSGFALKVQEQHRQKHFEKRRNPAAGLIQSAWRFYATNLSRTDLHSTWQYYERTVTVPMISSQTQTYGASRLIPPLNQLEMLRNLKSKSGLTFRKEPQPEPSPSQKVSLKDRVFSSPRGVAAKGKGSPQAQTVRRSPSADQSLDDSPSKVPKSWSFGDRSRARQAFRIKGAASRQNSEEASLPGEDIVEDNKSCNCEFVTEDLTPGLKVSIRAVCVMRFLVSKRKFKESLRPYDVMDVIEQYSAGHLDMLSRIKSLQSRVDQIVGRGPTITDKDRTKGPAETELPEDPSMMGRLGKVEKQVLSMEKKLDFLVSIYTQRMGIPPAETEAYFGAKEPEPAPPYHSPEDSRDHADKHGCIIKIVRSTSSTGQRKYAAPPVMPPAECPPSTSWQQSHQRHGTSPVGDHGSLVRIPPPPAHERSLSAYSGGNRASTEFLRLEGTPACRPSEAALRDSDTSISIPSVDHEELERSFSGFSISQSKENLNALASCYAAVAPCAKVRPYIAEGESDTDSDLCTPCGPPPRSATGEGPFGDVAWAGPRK
KCNQ2 pot: KCNQ2 (rat) channel potentiation. O88943. 0.54% of 310,000 active. B-score at 10 µM. CHO-K1 KCNQ2, FluxOR thallium flux fluorescence; stronger effect = higher value. AID 2239;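 active means fluorescence ratio B-score at least 3 SD of library B-scores, with initial fluorescence B-score within 3 of them, cut at about 5.3 in these data; same plate scores as AID 2156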;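 further: B-score of peak minus minimum over baseline fluorescence ratio after K+ and Tl+ stimulus; positive B-score means potentiation of KCNQ2 with more thallium influx and brighter signal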
* = called active by the depositor; i = inactive; / = no result given.

SMILES | KCNQ2 inh | KCNQ2 pot
CC12CCC(=O)N1C(C(=O)Nc1cc(C(F)(F)F)ccc1N1CCOCC1)CS2 (centres undefined) | i | /
COc1cc(C(=O)OCC(=O)Nc2ccc(C)cc2)cc(OC)c1OC | i | 0.27
CCCOC(=O)/C(=C\C=C\c1ccccc1)NC(=O)c1ccccc1 | i | /
N#C/C(=C\c1ccc(F)c(Br)c1)C(=O)NC1CC1 | i | /
CC1Cc2ccccc2N1C(=S)NC(=O)c1cccc(Br)c1 (centres undefined) | i | 27.8*
COc1ccc(CN(C)CC(=O)Nc2cccc3ccccc23)cc1F | -5.83* | -5.83
O=c1cc(CN2CCN(C/C=C/c3ccccc3)CC2)c2cc(O)c(-c3ccccc3)cc2o1 | i | 0.92
Cc1ccc(O)c(C2=Nc3ccccc3N=C(c3cccs3)C2)c1 | -5.59* | -5.59
Cc1ccc(OCCN2CCN(c3ncnc4sc(C)c(C)c34)CC2)cc1 | i | /
CCCC[C@@H]1CNC(=O)C(=O)N1CCCc1cc(OC)c(OC)c(OC)c1 | i | 0.48
COc1ccc(N2CCN(C(=O)CSc3nnc(-c4ccco4)n3C)CC2)cc1 | i | 0.04
COc1ccc(-c2cc(C(=O)NN3CCOCC3)c3ccccc3n2)cc1OC | i | 0.26
Cc1ccc(-c2cccc(C(=O)NCCc3ccccc3)n2)c2ccccc12 | -6.32* | -6.32
COc1ccc(C2CC(=O)c3cnc(Nc4cc(C)cc(C)c4)nc3C2)cc1 (centres undefined) | -5.92* | -5.92
Cn1nc(C(F)(F)F)c(/C=N/OC(=O)c2ccccc2)c1Sc1ccc(Cl)cc1 | -5.69* | -5.69
Cc1nc(C(=O)Nc2cc(Cl)ccc2Cl)nn1-c1cc(OC(C)C)c(Cl)cc1Cl | -6.44* | -6.44
COc1ccc(Br)cc1/C=C/C(=O)NC(=S)Nc1ccc(CN2CCOCC2)cc1 | -6.33* | -6.33
Cc1ccc(NC2=NC(c3ccc(F)cc3)n3c(nc(C)cc3=O)N2)cc1 (centres undefined) | i | 0.94
N/C(=N\OC(=O)c1cccc2ccccc12)c1ccncc1 | i | /
Cc1ccc(NC(=O)NC2CCCc3ccccc32)cc1 (centres undefined) | -5.78* | -5.78
Cc1ccc(O)c(O)c1 | i | /
O=C(OCc1ccc(O)cc1)c1c(-c2ccsc2)oc2ccc(N3CCOCC3)cc12 | i | 1.46
CCN(C(=O)c1cc2c(=O)[nH]c3ccc(C)cc3c2s1)c1ccccc1F | i | 12.9*
S=C(Nc1ccccc1Cl)N1CCCCCC1 | i | 0.14
CC(C)n1cnnc1SCC(=O)NC(=O)c1ccccc1 | i | 0.23
SMILES | KCNQ2 inh | KCNQ2 pot
Cc1nc2c(C(=O)NCCc3ccccc3Cl)c[nH]n2c(=O)c1Cl | i | 7.22*
Cc1coc2c1c(C)cc1oc(=O)c(CC(=O)NCCCN3CCCC3=O)c(C)c12 | i | 1.36
CN(Cc1ccccc1)C(=O)COc1ccc(C(C)(C)C)cc1 | -5.56* | -5.56
Cc1cc(NC(=O)CS(=O)(=O)c2cn(Cc3cccc(F)c3)c3ccccc23)no1 | -5.69* | -5.69
O=C(COC(=O)C1CCN(c2ccc(C(F)(F)F)cn2)CC1)NCCc1ccccc1 | i | 1.92
Cc1ccc(S(=O)c2snnc2C)cc1 (centres undefined) | i | /
COc1ccc(C2=NO[C@@](CC(=O)O)(C(=O)Nc3ccc4c(c3)OCCO4)C2)cc1 | i | /
O=C(CN1CCN(CC(=O)Nc2ccccc2Cl)CC1)Nc1ccc(F)c(F)c1 | i | 2.13
O=C(Nc1ccccc1)c1ccc2nc(-c3ccco3)c(-c3ccco3)nc2c1 | -6.49* | -6.49
Cc1ccc(NC(=O)CCCn2nc(C)c3c(C)n(-c4ccccc4)nc3c2=O)c(Cl)c1 | i | /
CN1C(=O)C2(c3ccccc31)c1c(oc3ccccc3c1=O)C(=O)N2CCCO (centres undefined) | i | 0.89
CCCCOc1c(Br)cc(CNCCCN2CCOCC2)cc1OC | i | 0.23
COc1cc(CN(C)C(C)C(=O)Nc2ccc([N+](=O)[O-])cc2Cl)ccc1OC(F)F (centres undefined) | i | /
Cc1cccc2c1cnn2C(=O)Nc1cc(F)ccc1F | i | 0.06
CCCC(=O)N1c2ccccc2C(=C2SC(C(=O)OC)=C(C(=O)OC)S2)C(=S)C1(C)C | -7.94* | -7.94
NS(=O)(=O)c1cccc(NC(=O)CCS(=O)(=O)c2ccc(Cl)cc2)c1 | i | /
Cc1ccc2[nH]c(=O)c(-c3noc(CC(C)C)n3)cc2c1 | i | /
OC(CNCCc1ccc(C(F)(F)F)cc1)COc1cccc2ccccc12 (centres undefined) | -7.1* | -7.1
CC(C)CC(NC(=O)C1CCC(C)CC1)C(=O)NCc1ccco1 (centres undefined) | i | /
O=C(NCC(=O)N(c1cccnc1)C(C(=O)NC1CCCC1)c1cccs1)c1cccs1 (centres undefined) | i | 0.78
COc1cc(OC)cc(C(=O)NCCCCc2ccccc2)c1 | -8.22* | -8.22
S=C(NCc1ccco1)Nc1cc(-c2ccccc2)[nH]n1 | i | /
CC(C)(C)CC(=O)Nc1nnc(SCC(=O)N2CCCCC2)s1 | i | 0.74
Brc1ccc(CSc2nnc(-c3ccccn3)n2Cc2ccco2)cc1 | i | /
C/C(=C\C(=O)c1ccccc1)Nc1ccc(Cl)c(Br)c1 | i | 0.64
SMILES | KCNQ2 inh | KCNQ2 pot
COc1ccc2cc(S(=O)(=O)NC3CC(C)(C)NC(C)(C)C3)ccc2c1 | i | 1.04
CC(C)c1ccc(NC(=O)C2CSC3(C)CCC(=O)N23)cc1 (centres undefined) | i | 0.54
O=C(Nc1ccc(/C=C/c2nc3ccccc3o2)cc1)c1ccc(F)cc1 | i | 1.23
Cc1ccc(CN2CCc3c(OCC(=O)Nc4cccc(C)c4C)cccc3C2=O)cc1 | -7.17* | -7.17
CN(C(=O)CC(NC(=O)c1ccccc1Cl)c1ccccc1)c1ccccc1 (centres undefined) | -5.66* | -5.66
CCc1nnc(NS(=O)(=O)c2ccc(N=Cc3c(C)[nH]n(-c4ccc(Cl)cc4)c3=O)cc2)s1 | i | 2.08
Cc1ccc2nc(-c3ccccc3)cc(C(=O)NCC3CCCO3)c2c1 (centres undefined) | i | /
O=C(c1ccccc1)n1ccc(-c2cccs2)n1 | i | 8.59*
COc1ccccc1CN(C)C(=O)C(c1ccccc1)c1ccccc1 | -5.63* | -5.63
COc1ccc(S(=O)(=O)N2CCN(C(=O)N3CCOCC3)C2C)cc1 (centres undefined) | i | /
CC(=O)c1ccc(C(=O)N2CCCC(CO)(Cc3ccccc3C)C2)s1 (centres undefined) | i | /
COc1ccc(-c2cc(C(F)(F)F)n3nc(C)cc3n2)cc1 | i | /
O=C(CSc1ccsc1[N+](=O)[O-])Nc1cc(F)ccc1F | i | /
COc1ccc(Nc2ccc(Cl)nn2)cc1 | i | 0.66
N#Cc1ccc(CSc2nnc(-c3ccccc3)n2Cc2ccco2)cc1 | i | /
CCC1=C(c2cc(OC)c(OC)c(OC)c2)C2(CCCC2)C(=O)O1 | i | 0.02
CCN1CCN(C(=O)c2[nH]c3ccc(OC)cc3c2C)CC1 | i | 1.03

Compound activity as filed in PubChem BioAssay.
